Measured values published in PubChem BioAssay (NCI).
This is part of a sample that, as a whole, favours compounds with a hit. Of some 79,000 tested, about 15% had one in any assay. Activity calls are given as the source filed them. Rule as the data show it: active = growth inhibition above about 70%; inactive = the rest.

Legend:
[1] = NCI Yeast Anticancer Drug Screen. Data for the rad50 strain (AID 155);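 also: 0% = growth of vehicle-only cultures of the same strain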; conditions: S. cerevisiae rad50 strain growth inhibition, stronger effect = higher value
Summary of the method: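 Inhibition values express reduced yeast growth in compound-treated cultures relative to vehicle-treated controls.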

[2] = NCI Yeast Anticancer Drug Screen. Data for the mec2-1 strain (AID 157); conditions: S. cerevisiae mec2-1 strain, stronger effect = higher value
Summary of the method: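 Using mec2-1 yeast: add compound, measure growth, express inhibition versus vehicle-treated cultures.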

[3] = NCI Yeast Anticancer Drug Screen. Data for the sgs1 mgt1 strain (AID 161);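 also: 0% = growth of cultures given vehicle only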; conditions: S. cerevisiae sgs1 mgt1 strain, stronger effect = higher value
Summary of the method: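 Percent growth inhibition was derived by comparing compound-exposed mutant yeast with vehicle-exposed cultures. The strain carries alterations in DNA damage repair.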

[4] = NCI Yeast Anticancer Drug Screen. Data for the cln2 rad14 strain (AID 165);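 also: 0% = growth equal to vehicle treated cultures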; conditions: S. cerevisiae cln2 rad14 strain, stronger effect = higher value
Summary of the method: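 Yeast strain cln2 rad14, bearing defects in cell cycle control and DNA repair, serves as the test system; values reflect growth inhibition compared with vehicle.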

[5] = NCI Yeast Anticancer Drug Screen. Data for the bub3 strain (AID 167); conditions: S. cerevisiae bub3 mutant strain, stronger effect = higher value
Summary of the method: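 Steps: expose the mutant yeast strain to compound; grow alongside vehicle-treated cultures; measure growth; express inhibition against the vehicle cultures.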

[6] = NCI Yeast Anticancer Drug Screen. Data for the mlh1 rad18 strain (AID 175); conditions: S. cerevisiae mlh1 rad18 strain growth inhibition, stronger effect = higher value
Summary of the method: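 Steps: expose repair-defective yeast to compound; measure growth; express inhibition against vehicle-treated controls.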

[7] = at 5.0 µM (retest, dose inferred, filed as 0.5)
[8] = at 50.0 µM (retest, dose inferred, filed as 5.0)

Measured: growth inhibition

O=C1C=C(Cl)C(=O)C(Cl)=C1
active: [1]; [8] 99% | [1]; at 50.0 µM 99.4% | [2]; [8] 99% | [2]; at 50.0 µM 99.3% | [3]; [8] 99% | [3]; at 50.0 µM 99.5% | [4]; [8] 95% | [4]; at 50.0 µM 91.5% | [5]; [8] 99% | [5]; at 50.0 µM 99.3% | [6]; [8] 99% | [6]; at 50.0 µM 99.4%
inactive: [1]; [7] 15% | [2]; [7] 23% | [3]; [7] 7% | [4]; [7] 0% | [5]; [7] 10% | [6]; [7] 20%

O=C(O)c1ccccc1.[Zn+2]
inactive: [1]; [7] 1% | [1]; [8] -5% | [1]; at 50.0 µM 19.4% | [2]; [7] 3% | [2]; [8] -10% | [2]; at 50.0 µM 8.6% | [3]; [7] 4% | [3]; [8] 9% | [3]; at 50.0 µM 15.5% | [4]; [7] -3% | [4]; [8] -21% | [4]; at 50.0 µM -74.6% | [5]; [7] -8% | [5]; [8] -1% | [5]; at 50.0 µM 45.6% | [6]; [7] 6% | [6]; [8] 10% | [6]; at 50.0 µM 1.9%

O=C(CCCc1ccccc1)[O][Hg][c]1ccccc1
active: [1]; [7] 99% | [1]; [8] 99% | [1]; at 50.0 µM 99.7% | [2]; [7] 100% | [2]; [8] 99% | [2]; at 50.0 µM 99.7% | [3]; [7] 98% | [3]; [8] 99% | [3]; at 50.0 µM 99.6% | [4]; [7] 99% | [4]; [8] 99% | [4]; at 50.0 µM 99.2% | [5]; [7] 99% | [5]; [8] 99% | [5]; at 50.0 µM 99.2% | [6]; [7] 99% | [6]; [8] 99% | [6]; at 50.0 µM 99%

CC(=O)NC1=C(N(CCCl)CCCl)C(=O)c2ccccc2C1=O
inactive: [1]; [7] 20% | [2]; [7] 12% | [3]; [7] 18% | [4]; [7] -4% | [5]; [7] 23% | [6]; [7] 18%
active: [1]; [8] 98% | [1]; at 50.0 µM 99% | [2]; [8] 98% | [2]; at 50.0 µM 98.2% | [3]; [8] 99% | [3]; at 50.0 µM 98.2% | [4]; [8] 96% | [4]; at 50.0 µM 96.2% | [5]; [8] 97% | [5]; at 50.0 µM 99% | [6]; [8] 98% | [6]; at 50.0 µM 98.9%

Clc1ccc(Cl)c(Cl)c1
active: [1]; [8] 99% | [1]; at 50.0 µM 98.4% | [2]; [8] 97% | [2]; at 50.0 µM 99% | [3]; [8] 98% | [3]; at 50.0 µM 98.8% | [4]; [8] 92% | [4]; at 50.0 µM 96.5% | [5]; [8] 98% | [6]; [8] 99% | [6]; at 50.0 µM 98.2%
inactive: [1]; [7] -10% | [2]; [7] -3% | [3]; [7] -6% | [4]; [7] 8% | [5]; [7] -8% | [5]; at 50.0 µM 62% | [6]; [7] 2%

CCNC(=O)OOC(C)(C)C
inactive: [1]; [7] 16% | [2]; [7] 6% | [2]; at 50.0 µM 19.7% | [3]; [7] 4% | [3]; at 50.0 µM -5.55% | [4]; [7] -2% | [4]; at 50.0 µM -17.8% | [5]; [7] -2% | [5]; at 50.0 µM 1.45% | [6]; [7] 19% | [6]; at 50.0 µM 21.7%
active: [1]; [8] 93% | [1]; at 50.0 µM 74.7% | [2]; [8] 83% | [3]; [8] 94% | [4]; [8] 77% | [5]; [8] 72% | [6]; [8] 96%

CC1c2c(n(C)c3ccccc23)C2CCC3(CO3)C1N2Cc1ccccc1 (stereo not given)
active: [1]; [8] 97% | [1]; at 50.0 µM 90.5% | [2]; [8] 99% | [2]; at 50.0 µM 92% | [3]; [8] 99% | [3]; at 50.0 µM 93.3% | [4]; [8] 98% | [4]; at 50.0 µM 90% | [5]; [8] 99% | [5]; at 50.0 µM 92.5% | [6]; [8] 98% | [6]; at 50.0 µM 92.2%
inactive: [1]; [7] 25% | [2]; [7] 22% | [3]; [7] 42% | [4]; [7] 24% | [5]; [7] 26% | [6]; [7] 35%

CCOP(=S)(OCC)SCc1c(C)c(C)c(CSP(=S)(OCC)OCC)c(C)c1C
inactive: [1]; [7] 1% | [1]; [8] -11% | [1]; at 50.0 µM -4.3% | [2]; [7] -4% | [2]; [8] -2% | [2]; at 50.0 µM -3.75% | [3]; [7] -8% | [3]; [8] 2% | [3]; at 50.0 µM -12.2% | [4]; [7] 1% | [4]; [8] -10% | [4]; at 50.0 µM 45% | [5]; [7] -4% | [5]; [8] -4% | [5]; at 50.0 µM -0.65% | [6]; [7] 2% | [6]; [8] -5% | [6]; at 50.0 µM 8.8%

CCC[CH2][Sn]1([CH2]CCC)[O]c2ccccc2[O]1
active: [1]; [8] 95% | [1]; at 50.0 µM 89% | [2]; [8] 94% | [2]; at 50.0 µM 90.8% | [3]; [8] 94% | [3]; at 50.0 µM 90.5% | [4]; [8] 92% | [4]; at 50.0 µM 83.8% | [5]; [8] 95% | [5]; at 50.0 µM 89.4% | [6]; [8] 96% | [6]; at 50.0 µM 89.1%
inactive: [1]; [7] 9% | [2]; [7] 23% | [3]; [7] 13% | [4]; [7] 0% | [5]; [7] 35% | [6]; [7] 11%

C#CC1(OC(C)=O)CCC2C3CC=C4C=C(OC(C)=O)CCC4(C)C3CCC21C (stereo not given)
inactive: [1]; [7] 16% | [1]; [8] 48% | [2]; [7] -1% | [2]; [8] 17% | [2]; at 50.0 µM 40.2% | [3]; [7] 2% | [3]; [8] 56% | [4]; [7] 10% | [4]; [8] 15% | [4]; at 50.0 µM -0.6% | [5]; [7] 1% | [5]; [8] 3% | [5]; at 50.0 µM 13.9% | [6]; [7] 2% | [6]; [8] -4% | [6]; at 50.0 µM 61.1%
active: [1]; at 50.0 µM 90.5% | [3]; at 50.0 µM 86.9%
